Results filed as inconclusive are left out. Entries that show only a call come without a potency. Unmarked numbers belong to inactive results. The source made the active and inactive calls. Unless noted, calls come from the whole dose curve. Numbered stars: 1 amine (or outer) side, 2 acyl side, 3 side chain; on linkers, the order of the positions; unused ones are H or OH. Starred links: 1 amine or outer side, 2 acyl side, 3 side chain; linkers in the order of their positions; H or OH if unused. Positions of bridges follow the written chain, without caps; N, C: chain ends. Bridge positions count the residues as written; N and C are the ends. Non-standard residues stand in square brackets, D forms with d. Square brackets hold non-standard residues; d marks the D form. Residues, ends and D or L forms follow the SMILES beside them. Peptide text beside a SMILES is read from it. I, II: the chains in the order shown. ξ: configuration not given here. *: point of attachment. Actinocin(9to1) = Cc1c2oc3c(C)ccc(C(=O)[*:1])c3nc-2c(C(=O)[*:2])c(N)c1=O; ΔAla(3-NHCONH2) = NC(=O)NC=C(N)C(=O)O; X1 = NC1=NCCC(C(N[*:1])C(=O)[*:2])N1; NMeV = CN[C@H](C(=O)O)C(C)C; ξβ3hOrn = NCCCC(N)CC(=O)*; Dap = NC[CH](N)C(=O)O; Sar = CNCC(=O)O
Columns and labels:
[1] = qHTS for Inhibitors of the Functional Ribonucleoprotein Complex (vRNP) of Lassa (LASV) Arenavirus: LASV Primary Screen - GLuc reporter signal (AID 1347082; calls by dose curve; tested in HEK293 reporter line; note: nearly all actives have a fitted effect of over 60% in size; for activity change, negative = inhibition: series mostly up to about 57 µM)
[2] = qHTS for Inhibitors of the Functional Ribonucleoprotein Complex (vRNP) of Lassa (LASV) Arenavirus: Viability assay - alamar blue signal for LASV Primary Screen (AID 1347083; calls by dose curve; tested in HEK293 reporter line; note: nearly all actives have a fitted effect of over 80% in size; for activity change, negative = reduced viability: series mostly up to about 57 µM)
[3] = qHTS for Inhibitors of the Functional Ribonucleoprotein Complex (vRNP) of Lymphocytic Choriomeningitis Arenaviruses (LCMV): Viability assay - alamar blue signal for LCMV Primary Screen (AID 1347085; calls by dose curve; tested in HEK293 reporter line; note: nearly all actives have a fitted effect of over 80% in size; for activity change, negative = lower viability: series mostly up to about 57 µM)
[4] = target: Nucleoprotein (Lymphocytic choriomeningitis virus (strain Armstrong)) (UniProt P09992); assay: qHTS for Inhibitors of the Functional Ribonucleoprotein Complex (vRNP) of Lymphocytic Choriomeningitis Arenaviruses (LCMV): LCMV Primary Screen - GLuc reporter signal (AID 1347086); note: nearly all actives have a fitted effect of over 70% in size; for activity change, negative = inhibition: series mostly up to about 57 µM
Sequence of Nucleoprotein (Lymphocytic choriomeningitis virus (strain Armstrong)) (P09992 whole entry, looked up): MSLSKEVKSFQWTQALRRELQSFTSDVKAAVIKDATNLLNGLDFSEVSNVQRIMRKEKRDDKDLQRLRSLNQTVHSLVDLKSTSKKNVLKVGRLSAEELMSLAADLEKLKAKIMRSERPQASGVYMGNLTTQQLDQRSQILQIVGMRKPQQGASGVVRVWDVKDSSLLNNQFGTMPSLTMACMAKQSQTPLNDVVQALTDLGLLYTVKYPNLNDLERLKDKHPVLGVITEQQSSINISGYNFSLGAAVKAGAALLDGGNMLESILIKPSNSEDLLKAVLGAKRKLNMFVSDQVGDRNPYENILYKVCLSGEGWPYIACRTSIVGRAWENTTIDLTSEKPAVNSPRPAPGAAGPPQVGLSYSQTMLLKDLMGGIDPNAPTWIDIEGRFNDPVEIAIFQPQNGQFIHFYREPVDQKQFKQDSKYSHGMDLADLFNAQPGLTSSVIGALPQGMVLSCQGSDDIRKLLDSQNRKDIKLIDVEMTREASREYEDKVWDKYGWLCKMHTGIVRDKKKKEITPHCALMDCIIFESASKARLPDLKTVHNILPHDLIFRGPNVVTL
Potency is the fitted concentration of half-maximal effect.

SMILES	Potency [1]	Potency [2]	Potency [3]	Potency [4]	activity change, negative = inhibition [1]	activity change, negative = reduced viability [2]	activity change, negative = lower viability [3]	activity change, negative = inhibition [4]
Cc1ccc(C)c(OCCCC(C)(C)C(=O)O)c1	inactive	inactive	inactive	inactive	–	–	–	–
NCCCC(O)(P(=O)(O)O)P(=O)(O)O	inactive	inactive	inactive	inactive	–	–	–	–
CC(=O)O[C@]1(C(C)=O)CC[C@H]2[C@@H]3C=C(C)C4=CC(=O)CC[C@]4(C)[C@H]3CC[C@@]21C	inactive	inactive	inactive	inactive	–	–	–	–
CC(C)OC(=O)C(C)(C)Oc1ccc(C(=O)c2ccc(Cl)cc2)cc1	inactive	inactive	inactive	inactive	–	–	–	–
CN(C)[C@@H]1C(=O)C(C(N)=O)=C(O)[C@@]2(O)C(=O)C3=C(O)c4c(O)ccc(Cl)c4[C@@H](O)[C@H]3C[C@@H]12	inactive	inactive	inactive	inactive	–	–	–	–
C[C@]12CC[C@@H]3c4ccc(O)cc4C[C@@H](CCCCCCCCCS(=O)CCCC(F)(F)C(F)(F)F)[C@H]3[C@@H]1CC[C@@H]2O (some centres not stated)	inactive	inactive	inactive	inactive	–	–	–	–
COc1cc(NC(C)CCCN)c2ncccc2c1 (configuration not stated)	inactive	inactive	inactive	inactive	–	–	–	–
COc1ccccc1OCC(O)CN1CCN(CC(=O)Nc2c(C)cccc2C)CC1 (configuration not stated)	inactive	inactive	inactive	inactive	–	–	–	–
Cc1c2oc3c(C)ccc(C(=O)N[C@@H]4C(=O)N[C@H](C(C)C)C(=O)N5CCC[C@H]5C(=O)N(C)CC(=O)N(C)[C@@H](C(C)C)C(=O)O[C@@H]4C)c3nc-2c(C(=O)N[C@@H]2C(=O)N[C@H](C(C)C)C(=O)N3CCC[C@H]3C(=O)N(C)CC(=O)N(C)[C@@H](C(C)C)C(=O)O[C@@H]2C)c(N)c1=O (I: T[dV]P[Sar][NMeV] / II: T[dV]P[Sar][NMeV]; ester I:1-I:C, II:1-II:C; linker I:N-II:N via Actinocin(9to1))	inactive	inactive	inactive	inactive	–	–	–	–
CC1Cc2ccccc2N1NC(=O)c1ccc(Cl)c(S(N)(=O)=O)c1 (configuration not stated)	inactive	inactive	inactive	inactive	–	–	–	–
COc1cc2nc(N3CCN(C(=O)C4CCCO4)CC3)nc(N)c2cc1OC (configuration not stated)	inactive	inactive	inactive	inactive	–	–	–	–
Fc1ccc([C@@H]2CCNC[C@H]2COc2ccc3c(c2)OCO3)cc1	inactive	inactive	inactive	inactive	–	–	–	–
CCCCc1ncc(/C=C(\Cc2cccs2)C(=O)O)n1Cc1ccc(C(=O)O)cc1	inactive	inactive	inactive	inactive	–	–	–	–
O=C(O)P(=O)(O)O	inactive	inactive	inactive	inactive	–	–	–	–
C[C@H]1[C@H](NC(=O)/C(=N/OC(C)(C)C(=O)O)c2csc(N)n2)C(=O)N1S(=O)(=O)O (stereo in doubt)	inactive	inactive	inactive	inactive	–	–	–	–
Cn1c(=O)c2c(ncn2CC(O)CO)n(C)c1=O (configuration not stated)	inactive	inactive	inactive	inactive	–	–	–	–
Cc1cccc(Nc2ccncc2S(=O)(=O)NC(=O)NC(C)C)c1	inactive	inactive	inactive	inactive	–	–	–	–
CNCC[C@@H](Oc1ccccc1C)c1ccccc1	inactive	inactive	inactive	inactive	–	–	–	–
CCCNC(=O)NS(=O)(=O)c1ccc(Cl)cc1	inactive	inactive	inactive	inactive	–	–	–	–
Cc1cccc(C)c1OCC(C)N (configuration not stated)	inactive	inactive	inactive	inactive	–	–	–	–
CC(C)(C)NC(=O)[C@@H]1CN(Cc2cccnc2)CCN1C[C@@H](O)C[C@@H](Cc1ccccc1)C(=O)N[C@H]1c2ccccc2C[C@H]1O	inactive	inactive	inactive	inactive	–	–	–	–
CN1CCN(C(c2ccccc2)c2ccccc2)CC1	inactive	inactive	inactive	inactive	–	–	–	–
CN(C)C(=N)N=C(N)N	inactive	inactive	inactive	inactive	–	–	–	–

SMILES	Potency [1]	Potency [2]	Potency [3]	Potency [4]	activity change, negative = inhibition [1]	activity change, negative = reduced viability [2]	activity change, negative = lower viability [3]	activity change, negative = inhibition [4]
CCN(CC)CCNC(=O)c1cc(Cl)c(N)cc1OC	inactive	inactive	inactive	inactive	–	–	–	–
CCCCNC(=O)NS(=O)(=O)c1ccc(C)cc1	inactive	inactive	inactive	inactive	–	–	–	–
N[C@@H](C(=O)N[C@@H]1C(=O)N2C(C(=O)O)=C(Cl)CS[C@H]12)c1ccccc1	inactive	inactive	inactive	inactive	–	–	–	–
CCOC(=O)[C@H](CCc1ccccc1)N[C@@H](C)C(=O)N1Cc2cc(OC)c(OC)cc2C[C@H]1C(=O)O	inactive	inactive	inactive	inactive	–	–	–	–
CC(=O)Nc1nnc(S(N)(=O)=O)s1	inactive	inactive	inactive	inactive	–	–	–	–
CC(C)NCC(O)c1ccc(O)c(O)c1 (configuration not stated)	inactive	inactive	inactive	inactive	–	–	–	–
CCc1nc(N)nc(N)c1-c1ccc(Cl)cc1	inactive	38.5 µM (active)	7.69 µM (active)	inactive	–	–	–	–
CCCN1C[C@H](CSC)C[C@@H]2c3cccc4[nH]cc(c34)C[C@H]21	inactive	inactive	inactive	inactive	–	–	–	–
Cc1cn[nH]c1	inactive	inactive	inactive	inactive	–	–	–	–
CCN(C)C(=O)Oc1cccc([C@H](C)N(C)C)c1	inactive	inactive	inactive	inactive	–	–	–	–
OC(Cn1cncn1)(Cn1cncn1)c1ccc(F)cc1F	inactive	inactive	inactive	inactive	–	–	–	–
CN1CCN(C2=Nc3cc(Cl)ccc3Nc3ccccc32)CC1	inactive	inactive	inactive	inactive	–	–	–	–
COCCCOc1cc(C[C@@H](C[C@H](N)[C@@H](O)C[C@H](C(=O)NCC(C)(C)C(N)=O)C(C)C)C(C)C)ccc1OC	inactive	inactive	inactive	inactive	–	–	–	–
CC(C)C1CCC(C(=O)N[C@H](Cc2ccccc2)C(=O)O)CC1 (some centres not stated)	inactive	inactive	inactive	inactive	–	–	–	–
O[C@@H](CNC[C@H](O)[C@H]1CCc2cc(F)ccc2O1)[C@@H]1CCc2cc(F)ccc2O1	inactive	inactive	inactive	inactive	–	–	–	–
COc1cc2c(cc1OC)[C@@H]1CC(=O)[C@@H](CC(C)C)CN1CC2	inactive	inactive	inactive	inactive	–	–	–	–
COc1ccccc1OCCNCC(O)COc1cccc2[nH]c3ccccc3c12 (configuration not stated)	inactive	inactive	inactive	inactive	–	–	–	–
C[N+]1(C)CCC(OC(=O)C(O)(c2ccccc2)C2CCCC2)C1 (configuration not stated)	inactive	inactive	inactive	inactive	–	–	–	–
CCCN(CCC)S(=O)(=O)c1ccc(C(=O)O)cc1	inactive	inactive	inactive	inactive	–	–	–	–
COc1cc(Cc2cnc(N)nc2N)cc(OC)c1OC	inactive	inactive	inactive	inactive	–	–	–	–
CCCCNc1ccc(C(=O)OCCOCCOCCOCCOCCOCCOCCOCCOCCOC)cc1	inactive	inactive	inactive	inactive	–	–	–	–
COc1cc2nc(N(C)CCCNC(=O)C3CCCO3)nc(N)c2cc1OC (configuration not stated)	inactive	inactive	inactive	inactive	–	–	–	–
CC(=O)N[C@@H](CS)C(=O)O	inactive	inactive	inactive	inactive	–	–	–	–

SMILES	Potency [1]	Potency [2]	Potency [3]	Potency [4]	activity change, negative = inhibition [1]	activity change, negative = reduced viability [2]	activity change, negative = lower viability [3]	activity change, negative = inhibition [4]
CCCCS(=O)(=O)N[C@@H](Cc1ccc(OCCCCC2CCNCC2)cc1)C(=O)O	inactive	inactive	inactive	inactive	–	–	–	–
CN(C)c1cc(NC(=O)CNC(C)(C)C)c(O)c2c1C[C@@H]1C[C@H]3[C@H](N(C)C)C(=O)C(C(N)=O)=C(O)[C@@]3(O)C(=O)C1=C2O	inactive	inactive	inactive	inactive	–	–	–	–
CCN(CC)C(=S)SSC(=S)N(CC)CC	0.193 µM (active)	0.122 µM (active)	0.863 µM (active)	0.193 µM (active)	–	–	–	–
OC(CCN1CCCC1)(c1ccccc1)C1CCCCC1 (configuration not stated)	inactive	inactive	inactive	inactive	–	–	–	–
CCCC(=O)Nc1ccc(OCC(O)CNC(C)C)c(C(C)=O)c1 (configuration not stated)	inactive	inactive	inactive	inactive	–	–	–	–
CC(CN(C)C)CN1c2ccccc2CCc2ccccc21 (configuration not stated)	inactive	inactive	inactive	inactive	–	–	–	–
O[C@@H](c1cc(C(F)(F)F)nc2c(C(F)(F)F)cccc12)[C@H]1CCCCN1	inactive	inactive	inactive	inactive	–	–	–	–
CCC1(c2ccccc2)C(=O)NCNC1=O	inactive	inactive	inactive	inactive	–	–	–	–
Cc1ccccc1N1C(=O)c2cc(S(N)(=O)=O)c(Cl)cc2NC1C (configuration not stated)	inactive	inactive	inactive	inactive	–	–	–	–
CC(C)C[C@H](NC(=O)[C@H](CCc1ccccc1)NC(=O)CN1CCOCC1)C(=O)N[C@@H](Cc1ccccc1)C(=O)N[C@@H](CC(C)C)C(=O)[C@@]1(C)CO1	0.485 µM (active)	0.432 µM (active)	0.544 µM (active)	0.385 µM (active)	–	–	–	–
CN1CCc2cccc3c2[C@H]1Cc1ccc(O)c(O)c1-3	inactive	inactive	inactive	inactive	–	–	–	–
O=P(O)(O)C(O)(Cc1cccnc1)P(=O)(O)O	inactive	inactive	inactive	inactive	–	–	–	–
CCCN(CCC)CCc1cccc2c1CC(=O)N2	inactive	inactive	inactive	inactive	–	–	–	–
CS(=O)(=O)OCCCCOS(C)(=O)=O	inactive	inactive	inactive	inactive	–	–	–	–
CC(COc1ccccc1)N(CCCl)Cc1ccccc1 (configuration not stated)	inactive	inactive	inactive	inactive	–	–	–	–
O=C1[C@H](CC[C@H](O)c2ccc(F)cc2)[C@@H](c2ccc(O)cc2)N1c1ccc(F)cc1	inactive	inactive	inactive	inactive	–	–	–	–
CC(C)NCC(O)COc1ccc(CCOCC2CC2)cc1 (configuration not stated)	inactive	inactive	inactive	inactive	–	–	–	–
Cc1c(O)cccc1C(=O)N[C@@H](CSc1ccccc1)[C@H](O)CN1C[C@H]2CCCC[C@H]2C[C@H]1C(=O)NC(C)(C)C	inactive	inactive	inactive	inactive	–	–	–	–
O=C(O)c1ccc(-n2nc(-c3ccccc3O)nc2-c2ccccc2O)cc1	inactive	inactive	inactive	inactive	–	–	–	–
Cc1ccnc2c1NC(=O)c1cccnc1N2C1CC1	inactive	inactive	inactive	inactive	–	–	–	–
CCOc1ccccc1OCCN[C@H](C)Cc1ccc(OC)c(S(N)(=O)=O)c1	inactive	inactive	inactive	inactive	–	–	–	–
NCCCC(N)CC(=O)NCC1NC(=O)C(CO)NC(=O)C(N)CNC(=O)C(C2CCN=C(N)N2)NC(=O)C(=CNC(N)=O)NC1=O (stereo not drawn) (H-[Dap]S[Dap](ξβ3hOrn)[ΔAla(3-NHCONH2)][X1]; lactam 1-C; configuration not given here)	–	–	–	–	2.05% [at 0.757 µM]	-7.39% [at 0.757 µM]	-4.22% [at 0.757 µM]	-2.08% [at 0.757 µM]
